“And” between values parts separate entries of the source, which are not always exact repeats. Equal entries are not always repeated. Records with an inconclusive call do not appear. Some compounds were tested as several samples or in several runs, with calls that do not always agree. The source made the active and inactive calls. Unless noted, calls come from the whole dose curve; as a rule, active = well fitted curve in the direction sought with a large enough effect; inconclusive = small, poorly fitted or top-dose-only effect, or another doubt; inactive = no such curve, though single readings can be large; an effect the other way counts as inactive or inconclusive.

This note sets out measurements from PubChem BioAssay (NCATS).

Experiment [1] is described as follows: Primary qHTS for inhibitors of La Crosse Virus (LACV) - induced cell death in SH-SY5Y cells (AID 1508616).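 Note: top concentration of the series differs between compounds; 0% = infected DMSO wells and 100% = uninfected DMSO wells; higher means more rescue of cells from virus-induced death.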 Put shortly: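 Rescue of virus-induced death was read as ATPLite luminescence after 6 days at 37C, scaled between DMSO wells with LACV and without virus. Cells were SH-SY5Y, 6000/well, infected at 0.01 MOI after compound addition.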
For experiment [2], the target named is Calcium and integrin-binding protein 1 (Homo sapiens) (UniProt Q99828). Kind of experiment: Primary qHTS for Identification of Calcium Integrin Binding Protein 1 (CIB1) Competitor (AID 1508620).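 Note: GST tagged CIB1 binding a fluorescein labelled alphaIIb integrin peptide tracer; top concentration of the series differs between compounds; % is set by controls: 0 for no effect and ±100 for the full control effect.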 In a few lines:
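Fluorescence polarization competition: GST-tagged CIB1 (1 uM final) preincubated with compound 15 min at room temperature, then FITC-labelled alphaIIb peptide (100 nM final) added. After 15 min at room temperature, polarization read at Ex 480/Em 540.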

Experiment [3] can be described thus: Primary qHTS for small molecule stabilizers of the endoplasmic reticulum resident proteome: Secreted ER Calcium Modulated Protein (SERCaMP) assay (AID 1508630). Note: % is set by controls: 0 for no effect and ±100 for the full control effect. Put shortly:
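The SH-SY5Y reporter protocol was run at 3 concentrations up to 38.3 uM (primary) or 11 concentrations (follow-up): 16 h compound, 100 nM thapsigargin for 4 h, then extracellular luciferase luminescence.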
(In qHTS, concentration-response curves come from the screen itself.)

Experiment [4] can be described thus: A High-Content qHTS Against Drug Library for the Identification of Small Molecules that Inhibit DYT1 Early Onset Primary Dystonia-Associated Cell Pathology (AID 1645839; calls by dose curve; note: series mostly up to about 46 µM). In a few lines: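 Cells were seeded and left for 24 h, then dosed with compound alongside tetracycline induction of mutant EGFP-TorsinA. They were incubated for 48 h, fixed in 4% paraformaldehyde, permeabilized and imaged for mislocalization (%pathology) and cell count.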

Experiment [5] addresses Cytochrome P450 2D6 (Homo sapiens) (UniProt P10635). As to the kind of experiment: Cytochrome P450 family 2 subfamily D member 6 (CYP2D6) small molecule antagonists: luciferase biochemical (cell-free) qHTS assay (AID 1645840; active = well fitted curve in the direction sought with a large enough effect in the repeat runs; an effect the other way counts as inactive or inconclusive; note: nearly all actives have a fitted effect of over 55% in size; note: potency is the fitted concentration of half-maximal effect; for activity change, negative = inhibition: series mostly up to about 57 µM; % is set by controls: 0 for no effect and ±100 for the full control effect). In a few lines: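 P450-Glo CYP2D6 system: proluciferin substrate converted by enzyme to luciferin, read by luminescence proportional to activity. Enzyme-substrate mix with compound 10 min at room temperature, then NADPH regeneration 1 h before detection reagent.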

In experiment [6] the target is Cytochrome P450 2C9 (Homo sapiens) (UniProt P11712). As to the kind of experiment: Cytochrome P450 family 2 subfamily C member 9 (CYP2C9) small molecule antagonists: luciferase biochemical (cell-free) qHTS assay (AID 1645842; active = well fitted curve in the direction sought with a large enough effect in the repeat runs; an effect the other way counts as inactive or inconclusive; note: nearly all actives have a fitted effect of over 55% in size; note: potency is the fitted concentration of half-maximal effect; for activity change, negative = inhibition: series mostly up to about 57 µM; % is set by controls: 0 for no effect and ±100 for the full control effect). In a few lines: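 P450-Glo CYP2C9 system: proluciferin substrate with enzyme in mix containing 0.4% BSA, 10 min at room temperature, then NADPH regeneration solution added and incubated 1 h at 37C. Detection reagent stopped reaction; luminescence read after 20 min as RLU.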

Experiment [7] is described as follows: Primary qHTS for inhibitors of nuclear receptor binding SET domain protein 2 (NSD2) in an isogenic RCH-ACV NSD2 p.E1099K mutant (9B) (AID 1645876). Note: nearly all actives have a fitted effect of over 70% in size. Note: potency is the fitted concentration of half-maximal effect.
A short description of experiment [8]: Primary qHTS for inhibitors of nuclear receptor binding SET domain protein 2 (NSD2) in an RCH-ACV wild type WT cells (2C) (AID 1645877). Note: nearly all actives have a fitted effect of over 70% in size. Note: potency is the fitted concentration of half-maximal effect.
Experiment [9] has as its target Rap guanine nucleotide exchange factor 3 (Homo sapiens) (UniProt O95398). As to the kind of experiment: Confirmatory qHTS for antagonist of cAMP-regulated guanine nucleotide exchange factor 3 (EPAC1) (AID 1645880).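 Note: plate controls were DMSO only for no effect and full effect of the ATA control for full effect; nearly all actives have a fitted effect of over 55% in size.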 In a few lines: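 Released BODIPY-GDP fluoresces less than Rap1-bound BODIPY-GDP; the signal is followed at 480/540 nm at 5-min intervals over 30 min, after 5 min at room temperature. Reactions contain 100 nM EPAC1, 250 nM RAP1B-BODIPY-GDP and 50 uM GDP; results are normalized to ATA and DMSO.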

For experiment [10] the target is unchanged. As to the kind of experiment: Confirmatory qHTS for agonist of cAMP-regulated guanine nucleotide exchange factor 3 (EPAC1) (AID 1645881).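 Note: EPAC1 catalysed release of BODIPY-GDP from Rap1B seen as fluorescence loss; 100% = effect of cAMP agonist control; nearly all actives have a fitted effect of over 75% in size.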
Experiment [11] deals with Rap guanine nucleotide exchange factor 4 (Homo sapiens) (UniProt Q8WZA2). Kind of experiment: Confirmatory qHTS for agonist of cAMP-regulated guanine nucleotide exchange factor 4 (EPAC2) (AID 1645884).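 Note: nucleotide exchange releases bodipy-GDP from Rap1 and this lowers its fluorescence; % is set by controls: 0 for no effect and ±100 for the full control effect; nearly all actives have a fitted effect of over 65% in size.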
For experiment [12] the target is unchanged. Kind of experiment: Confirmatory qHTS for antagonist of cAMP-regulated guanine nucleotide exchange factor 4 (EPAC2) (AID 1645885). Note: % is set by controls: 0 for no effect and ±100 for the full control effect; nearly all actives have a fitted effect of over 25% in size.

Chain of Calcium and integrin-binding protein 1 (Homo sapiens) (Q99828 whole entry, looked up): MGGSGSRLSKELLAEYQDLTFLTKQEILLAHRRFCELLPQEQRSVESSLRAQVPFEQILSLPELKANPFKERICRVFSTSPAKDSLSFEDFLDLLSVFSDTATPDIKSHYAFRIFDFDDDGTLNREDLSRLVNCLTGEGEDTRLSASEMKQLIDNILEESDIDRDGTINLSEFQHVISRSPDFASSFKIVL
Chain of Cytochrome P450 2D6 (Homo sapiens) (P10635 whole entry, looked up): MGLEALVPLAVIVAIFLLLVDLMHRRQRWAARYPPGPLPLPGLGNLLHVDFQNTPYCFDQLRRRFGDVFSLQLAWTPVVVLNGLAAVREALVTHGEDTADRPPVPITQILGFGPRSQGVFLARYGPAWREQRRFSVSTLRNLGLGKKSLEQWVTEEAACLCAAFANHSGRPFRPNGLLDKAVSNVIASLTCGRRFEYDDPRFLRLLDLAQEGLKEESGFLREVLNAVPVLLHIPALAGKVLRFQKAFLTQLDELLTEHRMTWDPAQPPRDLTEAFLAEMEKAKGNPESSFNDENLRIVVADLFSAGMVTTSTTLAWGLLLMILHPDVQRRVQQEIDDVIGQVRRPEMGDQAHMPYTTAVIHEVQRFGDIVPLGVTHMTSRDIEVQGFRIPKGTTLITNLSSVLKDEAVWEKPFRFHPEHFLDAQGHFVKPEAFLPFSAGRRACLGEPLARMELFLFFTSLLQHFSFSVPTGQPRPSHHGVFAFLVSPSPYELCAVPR
Chain of Cytochrome P450 2C9 (Homo sapiens) (P11712 whole entry, looked up): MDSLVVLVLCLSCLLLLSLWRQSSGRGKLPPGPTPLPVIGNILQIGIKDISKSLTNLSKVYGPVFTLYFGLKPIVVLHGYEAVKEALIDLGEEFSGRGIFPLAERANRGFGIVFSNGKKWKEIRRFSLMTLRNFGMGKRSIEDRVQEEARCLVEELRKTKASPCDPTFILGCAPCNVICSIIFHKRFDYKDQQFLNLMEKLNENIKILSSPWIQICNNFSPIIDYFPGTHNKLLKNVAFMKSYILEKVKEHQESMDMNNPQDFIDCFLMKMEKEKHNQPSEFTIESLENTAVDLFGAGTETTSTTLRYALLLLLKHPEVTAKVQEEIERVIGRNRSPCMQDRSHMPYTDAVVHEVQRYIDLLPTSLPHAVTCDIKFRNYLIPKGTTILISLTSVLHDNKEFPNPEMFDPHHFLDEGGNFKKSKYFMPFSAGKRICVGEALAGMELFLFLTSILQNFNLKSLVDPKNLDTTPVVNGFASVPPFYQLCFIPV
Chain of Rap guanine nucleotide exchange factor 3 (Homo sapiens) (O95398 whole entry, looked up): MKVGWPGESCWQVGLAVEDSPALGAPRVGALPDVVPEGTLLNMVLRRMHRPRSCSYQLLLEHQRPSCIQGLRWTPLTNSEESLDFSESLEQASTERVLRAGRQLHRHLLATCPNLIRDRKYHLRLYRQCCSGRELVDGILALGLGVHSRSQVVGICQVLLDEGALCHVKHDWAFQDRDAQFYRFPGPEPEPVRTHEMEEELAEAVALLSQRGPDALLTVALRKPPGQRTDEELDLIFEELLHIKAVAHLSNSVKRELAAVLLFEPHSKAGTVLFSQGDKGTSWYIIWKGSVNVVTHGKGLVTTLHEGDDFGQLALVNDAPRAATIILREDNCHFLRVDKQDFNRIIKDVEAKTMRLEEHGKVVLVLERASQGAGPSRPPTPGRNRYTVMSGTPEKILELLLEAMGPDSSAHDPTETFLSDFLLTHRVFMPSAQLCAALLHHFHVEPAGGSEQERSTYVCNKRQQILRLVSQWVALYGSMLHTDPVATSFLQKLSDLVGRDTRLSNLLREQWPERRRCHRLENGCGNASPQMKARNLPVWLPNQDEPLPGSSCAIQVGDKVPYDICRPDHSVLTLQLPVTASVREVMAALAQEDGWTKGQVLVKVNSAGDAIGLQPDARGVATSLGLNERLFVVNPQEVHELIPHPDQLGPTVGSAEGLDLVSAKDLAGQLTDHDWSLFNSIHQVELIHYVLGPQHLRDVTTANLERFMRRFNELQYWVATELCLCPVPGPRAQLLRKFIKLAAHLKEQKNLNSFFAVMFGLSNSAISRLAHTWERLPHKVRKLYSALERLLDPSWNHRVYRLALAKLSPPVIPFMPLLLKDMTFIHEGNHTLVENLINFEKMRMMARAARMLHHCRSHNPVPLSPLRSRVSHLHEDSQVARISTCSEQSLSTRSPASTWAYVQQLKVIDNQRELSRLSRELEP
Chain of Rap guanine nucleotide exchange factor 4 (Homo sapiens) (Q8WZA2 whole entry, looked up): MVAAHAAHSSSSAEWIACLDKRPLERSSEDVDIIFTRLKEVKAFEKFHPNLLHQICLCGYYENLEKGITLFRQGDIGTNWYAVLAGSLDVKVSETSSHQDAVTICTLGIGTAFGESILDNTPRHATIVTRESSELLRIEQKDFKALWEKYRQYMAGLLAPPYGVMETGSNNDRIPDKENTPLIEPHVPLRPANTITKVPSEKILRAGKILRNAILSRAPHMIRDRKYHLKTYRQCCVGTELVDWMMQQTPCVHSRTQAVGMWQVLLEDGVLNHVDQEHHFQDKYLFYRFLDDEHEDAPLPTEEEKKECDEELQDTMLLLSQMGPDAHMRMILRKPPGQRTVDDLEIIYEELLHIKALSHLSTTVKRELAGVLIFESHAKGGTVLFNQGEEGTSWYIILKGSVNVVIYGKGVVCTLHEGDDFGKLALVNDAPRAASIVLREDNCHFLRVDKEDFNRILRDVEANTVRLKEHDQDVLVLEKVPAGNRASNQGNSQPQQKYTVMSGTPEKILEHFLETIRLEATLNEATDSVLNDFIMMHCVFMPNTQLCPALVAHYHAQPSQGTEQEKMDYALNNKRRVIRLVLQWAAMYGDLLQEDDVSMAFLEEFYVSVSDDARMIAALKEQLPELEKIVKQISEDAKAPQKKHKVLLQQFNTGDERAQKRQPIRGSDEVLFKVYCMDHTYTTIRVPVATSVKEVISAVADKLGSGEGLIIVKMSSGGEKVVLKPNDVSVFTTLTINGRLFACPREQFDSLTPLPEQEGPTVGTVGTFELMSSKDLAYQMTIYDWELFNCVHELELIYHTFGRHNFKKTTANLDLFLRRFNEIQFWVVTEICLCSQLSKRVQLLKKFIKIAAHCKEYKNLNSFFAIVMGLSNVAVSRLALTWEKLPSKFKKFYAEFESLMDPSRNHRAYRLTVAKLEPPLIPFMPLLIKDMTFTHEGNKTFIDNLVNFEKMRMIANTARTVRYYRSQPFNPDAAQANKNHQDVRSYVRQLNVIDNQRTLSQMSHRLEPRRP

Consider `CC(O)(P(=O)(O)O)P(=O)(O)O`, for which the Potency entry in experiment [1], in experiment [2], in [3], in [4], in [5] and in [6] was “inactive” in each case. Besides, the Potency result in experiment [7] and in experiment [8] was “inactive” in each case.
Regarding `Cc1onc(-c2c(Cl)cccc2Cl)c1C(=O)N[C@@H]1C(=O)N2[C@@H]1SC(C)(C)[C@@H]2C(=O)O`, the Potency result in [1], in experiment [2], in [3], in experiment [4], in experiment [5] and in [7] was “inactive” each time. Besides, in experiment [8], the Potency entry is “inactive”. The Potency in experiment [6] is 20.4 µM (active).
`CCOc1ccc(NC(=O)CC(C)O)cc1` (configuration not stated): the Potency result in [1], in experiment [2], in experiment [3], in [4], in [5] and in [6] was “inactive” throughout. The Potency result in experiment [7] and in [8] was “inactive” each time.
With `CCC(C(=O)OCCN(CC)CC)c1ccccc1` (configuration not stated), the Potency entry in [1], in [2], in experiment [3], in [4], in experiment [6] and in experiment [7] was “inactive” throughout. Besides, the Potency result in experiment [8] was “inactive”. Also, the Potency in [5] was 3.09 µM (active).
In the case of `Cc1c(N(C)CS(=O)(=O)O)c(=O)n(-c2ccccc2)n1C`, the Potency entry in [1], in experiment [2], in experiment [3], in experiment [4], in [5] and in experiment [6] was “inactive” throughout. The Potency result in experiment [7] and in experiment [8] was “inactive” throughout.
Consider `CCCCCC=CCC=CCCCCCCCC(=O)OCC`, for which the Potency entry in experiment [1], in [2], in experiment [3] and in experiment [4] was “inactive” throughout. Moreover, the Potency in experiment [6] was 9.77 µM (active); in experiment [7] it was 23.7 µM (active); in experiment [8] it was 18.8 µM (active).
`CCn1cc(C(=O)O)c(=O)c2cnc(N3CCCC3)nc21`: the activity change in experiment [1] was -0.143% [at 0.858 µM] (inactive). Further, the Potency result in [2] is “inactive”. For the same compound, the activity change, negative = inhibition in [3] was -14.1% [at 7.35 µM] (inactive); in [5], -1.21% [at 11.5 µM] (inactive); in experiment [6], -2.8% [at 11.5 µM] (inactive). Besides, the % pathology change, negative = correction in experiment [4] is 0.401% [at 9.22 µM] (inactive). The activity change, negative = viability loss in [7] is 4% [at 9.23 µM] (inactive). Also, the activity change, negative = cell killing in [8] is -0.361% [at 9.23 µM] (inactive).
Turning to `CC(=O)OCC(=O)[C@@]1(O)CC[C@H]2[C@@H]3CCC4=CC(=O)C=C[C@]4(C)[C@H]3[C@@H](O)C[C@@]21C`, the Potency entry in experiment [1], in experiment [2], in [3], in experiment [4] and in experiment [6] was “inactive” each time. Moreover, the Potency in experiment [8] was 18.8 nM (active) and 183 nM (active).
As to `C[C@@H]1C[C@H]2[C@@H]3C[C@H](F)C4=CC(=O)C(Cl)=C[C@]4(C)[C@@]3(F)[C@@H](O)C[C@]2(C)[C@@]1(O)C(=O)CO`, the Potency entry in [1], in experiment [2], in experiment [3], in experiment [4] and in [6] was “inactive” in each case.
In the case of `C=CCc1ccc(O)c(OC)c1`, the Potency result in [1], in experiment [2], in experiment [3], in [4], in experiment [5] and in experiment [7] was “inactive” each time. The Potency result in experiment [8] is “inactive”.
Regarding `CC(=O)Oc1ccc2c(c1)CC[C@@H]1[C@@H]2CC[C@]2(C)[C@@H](O)CC[C@@H]12`, the Potency entry in experiment [1], in experiment [2], in experiment [3], in experiment [4], in experiment [6] and in experiment [9] was “inactive” each time. Besides, the Potency entry in [11] and in experiment [12] was “inactive” in each case. Also, the Potency in experiment [7] was 13.3 µM (active); in experiment [8] it was 8.41 µM (active). The call in experiment [10] was inactive.
In the case of `CC(=O)OCC(=O)NCCCOc1cccc(CN2CCCCC2)c1`, the Potency result in experiment [1], in experiment [2], in [3], in [4], in experiment [6] and in experiment [7] was “inactive” in each case. For the same compound, the Potency entry in [8] was “inactive”.
As to `CCN(CC)CCNC(=O)COc1ccc(Cl)cc1`, the Potency result in [1], in experiment [2], in [3], in [4], in experiment [6] and in [7] was “inactive” throughout. For the same compound, the Potency entry in experiment [8] was “inactive”. Moreover, in experiment [5], the Potency is 13.8 µM (active).
On to `CCN1CCC[C@H]1CNC(=O)c1c(OC)ccc(Br)c1OC`, for which the Potency entry in experiment [1], in [2], in experiment [3], in [4], in experiment [6] and in [7] was “inactive” throughout. Also, the Potency entry in experiment [8] was “inactive”.
Turning to `O=C(O)CNC(=O)c1ccccc1`, the Potency result in experiment [1], in experiment [2], in experiment [3], in experiment [4], in [5] and in experiment [6] was “inactive” each time. For the same compound, the Potency result in experiment [7] and in [8] was “inactive” throughout.
On to `Cc1ncc(CSSCc2cnc(C)c(O)c2CO)c(CO)c1O`, for which the Potency entry in [1], in [2], in experiment [3], in experiment [4], in experiment [7] and in [8] was “inactive” in each case. In addition, the Potency in [5] was 7.76 µM (active); in [6] it was 6.17 µM (active).
Regarding `CC1=C(C(=O)O)N2C(=O)[C@@H](NC(=O)[C@H](N)c3ccc(O)cc3)[C@H]2SC1`, the Potency entry in [1], in experiment [2], in experiment [3], in experiment [4], in [5] and in [7] was “inactive” throughout. The Potency entry in experiment [8] was “inactive”.
Take `COc1ccc(C2C(=O)c3ccccc3C2=O)cc1`: the Potency entry in [1], in experiment [2], in [3], in experiment [4], in experiment [5] and in experiment [6] was “inactive” throughout. The Potency entry in experiment [7] and in [8] was “inactive” throughout.
In the case of `CC1(C)O[C@@H]2[C@@H](CO[C@@]3(COS(N)(=O)=O)OC(C)(C)O[C@@H]23)O1`, the Potency entry in experiment [1], in experiment [2], in experiment [3], in [4], in experiment [5] and in experiment [6] was “inactive” in each case. For the same compound, the Potency result in [7] and in experiment [8] was “inactive” throughout.
`Cc1cc2c(cc1CC(=O)c1sccc1S(=O)(=O)Nc1onc(C)c1Cl)OCO2`: the Potency entry in experiment [1], in experiment [2], in experiment [3], in experiment [4], in experiment [7] and in [8] was “inactive” each time. For the same compound, the Potency in [5] is 4.36 µM (active) and inactive; in experiment [6], 3.09 µM (active).
In the case of `CC(C)(C)NC(=O)[C@@H]1CN(Cc2cccnc2)CCN1C[C@@H](O)C[C@@H](Cc1ccccc1)C(=O)N[C@H]1c2ccccc2C[C@H]1O`, the Potency result in experiment [1], in experiment [2], in experiment [3], in experiment [4], in experiment [6] and in experiment [7] was “inactive” each time. The Potency entry in experiment [8] was “inactive”.
Regarding `C[C@]12C=CC(=O)C=C1CC[C@@H]1[C@@H]2[C@@H](O)C[C@@]2(C)[C@H]1CC[C@]2(O)C(=O)CO`, the Potency result in experiment [1], in experiment [2], in experiment [3], in [4], in experiment [5] and in [6] was “inactive” throughout. Moreover, the Potency in experiment [8] is 42.2 nM (active) and 209 nM (active).
